Laboratory results as given in PubChem BioAssay AID1159580 (chemical genetic matrix, 2015).
“And” between values parts separate entries of the source, which are not always exact repeats. Identical values can stand only once. The whole screen tested about 5,500 compounds, of which about 2,000 (36%) were called active. Another 18% or so got no clear call; they are omitted. Rule as the data show it: active = normalized growth mostly below about 0.91 (no sharp cut-off); inconclusive = no clear call, values can overlap the other calls; inactive = mostly above about 0.92. This is one part of the list.

Assay: chemical genetic growth profiling, strain panel (AID 1159580);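 also: tested at 20 µM; growth read once vehicle control cultures reached saturation at 30 °C; 1 = growth at the plate median or of vehicle wells; lower values mean less growth of the strain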
Details: S. cerevisiae deletion strains, growth OD
[1] = locus YAL013W, strain DEP1, hits give low values
[2] = locus YBR229C, strain ROT2, hits give low values
[3] = locus YDL101C, strain DUN1, hits give low values
[4] = locus YDR150W, strain NUM1, hits give low values
[5] = locus YEL061C, strain CIN8, hits give low values
[6] = locus YHR030C, strain SLT2, hits give low values
[7] = locus YJL187C, strain SWE1, hits give low values
[8] = locus YJR043C, strain POL32, hits give low values
[9] = locus YJR075W, strain HOC1, hits give low values
[10] = locus YLR039C, strain RIC1, hits give low values
[11] = locus YLR262C, strain YPT6, hits give low values
[12] = locus YMR263W, strain SAP30, hits give low values

Measured: normalized growth

Cc1ccc2c(c1)N(CCO)C(C)(C)CC2C (centres undefined)
inactive: [1] 1 | [2] 0.997 | [3] 0.97 | [4] 0.909 | [5] 1.03 | locus YGR078C, strain PAC10, hits give low values 0.986 | [6] 0.982 | locus YHR087W, strain rtc3, hits give low values 0.961 | [7] 1 | [8] 0.98 | [9] 0.975 | [10] 0.969 | locus YLR058C, strain SHM2 (second series), hits give low values 0.988 | locus YLR085C, strain ARP6, hits give low values 1.03 | [11] 0.955 | locus YML094W, strain GIM5, hits give low values 0.993 | locus YMR219W, strain ESC1, hits give low values 0.987 | [12] 0.997 | locus YNL153C, strain GIM3, hits give low values 1 | locus YNL298W, strain CLA4 (second series), hits give low values 1.04 | locus YNL322C, strain KRE1, hits give low values 1 | locus YNR030W, strain Alg12, hits give low values 0.986 | locus YOL006C, strain TOP1, hits give low values 1.02 | locus YPL055C, strain LGE1, hits give low values 0.962 | locus YPL241C, strain CIN2, hits give low values 0.998 | locus YPR135W, strain CTF4, hits give low values 0.953

COc1cc(OC)c(OC)cc1C=O
inactive: [1] 0.991 | locus YAL021C, strain ccr4, hits give low values 1.01 | locus YAL026C, strain drs2, hits give low values 1 | locus YAL030W, strain snc1, hits give low values 0.998 | locus YBL061C, strain skt5, hits give low values 0.991 | locus YBR009C, strain hhf1, hits give low values 0.993 | locus YBR021W, strain FUR4, hits give low values 1.03 | locus YBR023C, strain chs3, hits give low values 0.991 | locus YBR171W, strain sec66, hits give low values 0.991 | [2] 1.01 | locus YBR231C, strain swc5, hits give low values 0.998 | locus YBR279W, strain paf1, hits give low values 0.997 | locus YCL011C, strain gbp2, hits give low values 1 | locus YCL016C, strain dcc1, hits give low values 0.995 | locus YCL029C, strain bik1, hits give low values 0.972 | locus YCL061C, strain MRC1, hits give low values 0.996 | locus YCL069W, strain vba3, hits give low values 0.999 | locus YCR088W, strain abp1, hits give low values 0.999 | locus YDL005C, strain med2, hits give low values 0.985 | locus YDL035C, strain GPR1, hits give low values 1.01 | locus YDL040C, strain nat1, hits give low values 0.998 | locus YDL074C, strain BRE1, hits give low values 1 | [3] 1.02 | locus YDL185W, strain tfp1, hits give low values 0.94 | locus YDL192W, strain arf1, hits give low values 0.997 | locus YDR001C, strain nth1, hits give low values 0.999 | locus YDR069C, strain doa4, hits give low values 0.991 | locus YDR101C, strain arx1, hits give low values 0.989 | locus YDR137W, strain rgp1, hits give low values 0.973 | [4] 0.991 | locus YDR159W, strain sac3, hits give low values 1 | locus YDR162C, strain NBP2, hits give low values 1.06 | locus YDR195W, strain ref2 1.01 | locus YDR297W, strain sur2, hits give low values 0.989 | locus YDR318W, strain mcm21, hits give low values 0.994 | locus YDR334W, strain swr1, hits give low values 0.987 | locus YDR335W, strain msn5, hits give low values 1 | locus YDR388W, hits give low values 0.988 | locus YDR392W, strain spt3, hits give low values 0.999 | locus YDR502C, strain sam2, hits give low values 0.995 | locus YEL003W, strain gim4, hits give low values 0.999 | locus YEL037C, strain rad23, hits give low values 1 | locus YEL061C, strain CIN8 (second series), hits give low values 1 | [5] 1.01 | locus YER015W, strain faa2, hits give low values 0.997 | locus YER016W, strain bim1, hits give low values 0.994 | locus YER110C, hits give low values 0.968 | locus YER111C, strain swi4, hits give low values 1 | locus YER155C, strain BEM2 (second series), hits give low values 1 | locus YER155C, strain BEM2, hits give low values 0.991 | locus YER167W, strain BCK2, hits give low values 1.02 | locus YFR010W, strain ubp6, hits give low values 0.999 | locus YGL078C, strain dbp3, hits give low values 0.986 | locus YGL086W, strain mad1, hits give low values 0.984 | locus YGL167C, strain pmr1, hits give low values 1 | locus YGL173C, strain kem1, hits give low values 0.997 | locus YGL227W, strain vid30, hits give low values 0.992 | locus YGL240W, strain doc1, hits give low values 1.02 | locus YGL248W, strain PDE1, hits give low values 1.06 | locus YGL253W, strain hxk2, hits give low values 0.992 | locus YGR135W, strain pre9, hits give low values 1.03 | locus YGR252W, strain gcn5, hits give low values 1.08 | locus YHR013C, strain ard1, hits give low values 1.02 | locus YHR027C, strain rpn1, hits give low values 0.994 | [6] 0.994 and 0.979 | locus YHR079C, strain IRE1 (second series), hits give low values 0.987 | locus YHR079C, strain IRE1, hits give low values 0.996 | locus YHR094C, strain hxt1, hits give low values 1 | locus YHR129C, strain ARP1, hits give low values 1.02 | locus YHR142W, strain chs7, hits give low values 0.998 | locus YHR200W, strain rpn10, hits give low values 0.978 | locus YIL066C, strain RNR3, hits give low values 1.04 | locus YIL073C, strain SPO22, hits give low values 0.955 | locus YIL125W, strain kgd1, hits give low values 0.998 | locus YIR030C, strain dcg1, hits give low values 0.99 | locus YJL092W, strain hpr5, hits give low values 0.995 | locus YJL095W, strain BCK1 (second series), hits give low values 0.99 | locus YJL095W, strain BCK1, hits give low values 1.09 and 0.989 | locus YJL115W, strain asf1, hits give low values 1 | locus YJL129C, strain trk1, hits give low values 1 | locus YJL134W, strain LCB3, hits give low values 0.987 | locus YJL154C, strain vps35, hits give low values 0.995 | locus YJL164C, strain tpk1, hits give low values 1 | locus YJL166W, strain qcr8, hits give low values 1.01 | locus YJL168C, strain set2, hits give low values 0.991 | locus YJL187C, strain SWE1 (second series), hits give low values 1.04 | [7] 0.991 | [8] 0.986 | locus YJR066W, strain TOR1, hits give low values 0.916 | [9] 1.01 | locus YKL009W, strain mrt4, hits give low values 0.972 | locus YKL068W, hits give low values 0.985 | locus YKL085W, strain MDH1 (second series), hits give low values 0.988 | locus YKL085W, strain MDH1, hits give low values 0.988 | locus YKL160W, strain elf1, hits give low values 1 | locus YKR001C, strain vps1, hits give low values 1.02 | locus YKR026C, strain gcn3, hits give low values 0.994 | locus YKR091W, strain srl3, hits give low values 0.997 | locus YLL001W, strain dnm1, hits give low values 1.01 | locus YLL026W, hits give low values 0.99 | locus YLL041C, strain sdh2, hits give low values 0.996 | locus YLR027C, strain aat2, hits give low values 1.01 | [10] 0.989 | locus YLR058C, strain SHM2, hits give low values 1.03 | locus YLR102C, strain apc9, hits give low values 0.971 | locus YLR113W, strain HOG1, hits give low values 1.01 | locus YLR221C, strain rsa3, hits give low values 0.992 | locus YLR258W, strain gsy2, hits give low values 1 | locus YLR262C, strain YPT6 (second series), hits give low values 0.985 | [11] 1.02 | locus YLR268W, strain sec22, hits give low values 0.97 | locus YLR320W, strain mms22, hits give low values 0.995 | locus YLR330W, strain CHS5, hits give low values 1.01 | locus YLR342W, strain FKS1 (second series), hits give low values 1.05 | locus YLR342W, strain FKS1, hits give low values 0.997 | locus YLR357W, strain rsc2, hits give low values 0.957 | locus YLR370C, strain arc18, hits give low values 0.997 | locus YLR371W, strain rom2, hits give low values 0.993 | locus YLR384C, strain iki3, hits give low values 1.01 | locus YLR418C, strain cdc73, hits give low values 1.02 | locus YML016C, strain PPZ1, hits give low values 1.01 | locus YML032C, strain rad52, hits give low values 1.04 | locus YML120C, strain ndi1, hits give low values 0.999 | locus YML124C, strain tub3, hits give low values 0.984 | locus YMR058W, strain fet3, hits give low values 1 | locus YMR078C, strain ctf18, hits give low values 0.982 | locus YMR125W, strain sto1, hits give low values 0.991 | locus YMR129W, hits give low values 0.989 | locus YMR205C, strain PFK2, hits give low values 1 | locus YMR223W, strain ubp8, hits give low values 1 | locus YMR231W, strain pep5, hits give low values 0.989 | [12] 1.01 | locus YMR307W, strain GAS1, hits give low values 1.09 | locus YNL067W, strain RPL9B, hits give low values 1.04 | locus YNL071W, strain lat1, hits give low values 1 | locus YNL183C, strain NPR1, hits give low values 0.946 | locus YNL209W, strain ssb2, hits give low values 0.996 | locus YNL233W, strain BNI4, hits give low values 1.06 | locus YNL248C, strain rpa49, hits give low values 1 | locus YNL250W, strain rad50, hits give low values 0.964 | locus YNL271C, strain bni1, hits give low values 0.982 | locus YNL298W, strain CLA4, hits give low values 0.987 | locus YNL307C, strain MCK1, hits give low values 0.999 | locus YNL322C, strain KRE1 (second series), hits give low values 1 | locus YNR049C, strain mso1, hits give low values 0.992 | locus YNR052C, strain pop2, hits give low values 0.995 | locus YOL012C, strain htz1 2.03 | locus YOL147C, strain pex11, hits give low values 1 | locus YOR001W, strain rrp6, hits give low values 0.998 | locus YOR061W, strain CKA2, hits give low values 1.01 | locus YOR069W, strain VPS5, hits give low values 0.989 | locus YOR070C, strain gyp1, hits give low values 0.979 | locus YOR080W, strain dia2, hits give low values 0.987 | locus YOR083W, strain WHI5, hits give low values 1 | locus YOR106W, strain vam3, hits give low values 1.01 | locus YOR136W, strain idh2, hits give low values 0.981 | locus YOR144C, strain elg1, hits give low values 1 | locus YOR184W, strain ser1, hits give low values 0.993 | locus YOR231W, strain MKK1, hits give low values 1 | locus YOR265W, strain rbl2, hits give low values 0.993 | locus YOR270C, strain vph1, hits give low values 1.01 | locus YOR290C, strain snf2, hits give low values 1 | locus YOR316C, strain cot1, hits give low values 0.99 | locus YPL051W, strain arl3, hits give low values 0.992 | locus YPL078C, strain atp4, hits give low values 1 | locus YPL106C, strain sse1, hits give low values 0.958 | locus YPL240C, strain hsp82, hits give low values 0.992 | locus YPL256C, strain CLN2, hits give low values 0.976 | locus YPR119W, strain clb2, hits give low values 0.974 | locus YPR141C, strain kar3, hits give low values 0.975 | locus YPR163C, strain tif3, hits give low values 0.981 | locus YPR167C, strain met16, hits give low values 0.971 | strain wtn01, hits give low values 0.978
